Hit rate of the full screen: of about 75,000 compounds, about 5,700 (7.6%) were called active. Another 7% or so got no clear call; they are omitted. Calls come from the whole dose curve; as a rule, active = well fitted inhibition curve with a large enough effect; inconclusive = small, poorly fitted or top-dose-only effect; inactive = no such curve, though single readings can be large or run the other way. Many of the other results were omitted from the sample, so actives are more common in it than they were.
target: 3-hydroxyacyl-CoA dehydrogenase type-2 (Homo sapiens) (UniProt Q99714); assay: qHTS Assay for Inhibitors of HSD17B4, hydroxysteroid (17-beta) dehydrogenase 4; settings: recombinant HSD17B10, NADH fluorescence kinetic; series mostly up to 57.1 µM; activity change, negative = inhibition: at the top concentration;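 note: the protocol describes HADH2 (HSD17B10) and not the HSD17B4 of the title; nearly all actives have a fitted effect of over 70% in size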
How it was run: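 Activity followed as NADH fluorescence increase (ex 360, em 450 nm) every 30 seconds for 4 min, using final 90 uM beta-hydroxybutyryl CoA and 1 mM NAD+. Recombinant His-tagged enzyme, 20 nM, pH 9.0 Tris buffer, 15 min compound preincubation.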
% is set by controls: 0 for no effect and ±100 for the full control effect; potency is the fitted concentration of half-maximal effect.

Activity change, negative = inhibition, inactive:
COCCCN(C(=O)Cn1ncc2c(=O)oc3ccc(C)cc3c21)C(C)c1ccncc1 (configuration not stated) 3.46%
Cc1ccc(C(=O)COc2cccc(NC(=O)c3ccco3)c2)cc1 -14.7%
Cc1occc1C(=O)Nc1cccc(Cn2cccn2)c1 6.22%
Cc1nn2c3ccccc3nc2n(C)c1=O -6.27%
CC(C)(C)NCC[C@@H](O)c1cc(C(F)(F)F)nc2c(C(F)(F)F)cccc12 3.93% [at 11.4 µM]
Cc1nn2c3cc(N4CCOCC4)ccc3nc2c2ccccc12 -4.24%
CC1CCCN(C(=O)c2ccc3c(c2)C(=O)N(CCC2=CCCCC2)C3=O)C1 (configuration not stated) -6.99%
CC(=O)N(CN1C(=O)C2CC=CCC2C1=O)c1cccc(Cl)c1 (configuration not stated) 6.21%
CCCC(C(=O)NCc1ccco1)N(C(=O)CNS(=O)(=O)c1ccccc1)C1CCCC1 (configuration not stated) 4.33%
COc1ccc2oc(=O)c(C(=O)O)cc2c1 4.12%
Cc1nc2nc(COc3ccccc3)[nH]n2c(=O)c1Cc1ccccc1 1.44%
Cn1c(SCC(=O)N2CCOCC2)nnc1-c1ccc(NC(=O)c2ccccc2F)cc1 -3.2%
COC(=O)c1c(NC(=O)CSc2nncs2)sc2c1CCCCC2 -21.2%
COc1cc(-c2nc(S(=O)(=O)c3ccc(Cl)cc3)c(N(C)C)o2)cc(OC)c1OC -6.36%
CCNCCCNCCCNCCCNCC 7.38%
CCc1ccc(NC(=O)CSc2nnc(-c3cnccn3)n2Cc2ccco2)cc1 -6.46%
CO[C@H]1COC(=O)C/C=C\[C@H](C)COC(=O)[C@@H](OCc2ccccc2)/C=C\[C@@H]1C -3.84% [at 11.4 µM]
O=C(CN1C2CCC1CC(NC(=O)C1CC1)C2)NCc1ccccc1 (configuration not stated) 1.53%
CSC1=NCCN1C(=O)c1ccc(S(=O)(=O)N2CCOCC2)cc1 0.893%
FC(F)(F)c1nnc2sc(-c3ccco3)nn12 6.1%
CCOC(=O)CSc1nnc(CNC(=O)c2cccs2)n1-c1cc(OC)ccc1OC 11.8%
Cc1ccc2nc(NC3=NCN(CCc4ccccc4)CN3)nc(C)c2c1 3.14%
COCCN(CC(=O)Nc1ccccc1C)S(=O)(=O)c1ccc(S(=O)(=O)N2CCCC2)cc1 -15%
Cc1cc(=O)oc(C)c1C(=O)Nc1cnc2ccccc2c1 -0.842%
c1ccc(CSc2nnc(-c3ccco3)n2Cc2ccccc2)cc1 -11.7%
CC(C)c1nc2oc3c(N4CCN(C)CC4)ncnc3c2c2c1CCC2 11.4%
CNC(=O)CSc1nnc(CCc2ccccc2)n1-c1ccccc1 -5.46%
CCC[C@@H]1C[C@@]1(CCC)[C@@H](NC(=O)c1ccccc1)c1ccc(C(=O)OC)cc1 0.355%
CCOc1ccccc1NC(=O)c1cc(S(=O)(=O)N2CCC3(CC2)OCCO3)ccc1F 2.01%
CC(C)(C)NC(=O)NC(=O)COC(=O)Cn1c(C(F)(F)F)nc2ccccc21 6.12%
COC(=O)c1ccc(C2NC(=O)NC(C)=C2C(=O)N(C)C)cc1 (configuration not stated) -0.293%
COc1ccc(C(=O)N2CCC(C(=O)Nc3cccc(C)c3)CC2)cc1OC 3.62%
CC1(C)CC(=O)C(C=NCc2cccnc2)=C(O)C1 -0.881%
CCOC(=O)N1CCN(C(=O)C2CC(c3ccc(F)cc3)=NO2)CC1 (configuration not stated) 3.44%
O=C(c1ccc(O)cc1)c1ccc(C(=O)O)c(C(=O)O)c1 -7.84%
COc1cc(C2C(C(=O)Nc3ccc(F)cc3)=C(C)Nc3nc(CCCO)nn32)cc(OC)c1OC (configuration not stated) 4.48%
COC(=O)[C@H](C)[C@H]1C[C@]1(C)[C@H](NC(=O)OCc1ccccc1)c1ccccc1 -4.85%
CCOc1ccc(OCC)c(NC(=O)C2CCN(S(=O)(=O)c3c(C)noc3C)CC2)c1 -2.37%
O=C(Cl)c1ccccc1[N+](=O)[O-] 6.57%
c1ccc(CCC2=NCCn3cccc32)cc1 4.34%
O=S(=O)(CCc1nc2ccccc2o1)c1ccc(Cl)cc1 0.596%
O=C(c1ccco1)N1CCC[C@@]2(CCN(c3ccccc3)C2)C1 -5.83%

Potency, active:
Cn1c(CCN2CCCCCC2)nc2cc(NC(=O)Nc3ccccc3)ccc21 25.1 µM
O=C(NC1CCCCC1)c1ccc2c(=O)n(CC3CCCO3)c(=O)[nH]c2c1 (configuration not stated) 31.6 µM
CC(C)Cn1c(N)c(C(=O)NCc2cccs2)c2nc3ccccc3nc21 15.8 µM
COc1ccc2c(CC(=O)Nc3nnc(C4CC4)s3)coc2c1 25.1 µM
Cc1c(NC(=O)C(C)OC(=O)c2cc3c4ccccc4n(C)c3s2)c(=O)n(-c2ccccc2)n1C (configuration not stated) 3.98 µM
Cc1csc(-c2nc3ccccc3n2C)n1 31.6 µM
O=C(COc1ccc2c3c(c(=O)oc2c1)CCC3)NC1CCCCC1 31.6 µM
Cc1cccn2c(=O)c3cc(C#N)c(=NC(=O)c4cccnc4)n(CC4CCCO4)c3nc12 (configuration not stated) 7.94 µM
CCOC(=O)c1[nH]c2ccc(OC)cc2c1NC(=O)N1CCOCC1 25.1 µM
C=CCc1cccc2cc(C(=O)OCC)c(=O)oc12 31.6 µM

— PubChem BioAssay AID893 (National Center for Advancing Translational Sciences (NCATS), 2007)
